Reference: the supplement of paper PMC12024529
Values joined by “and” are separate entries in the source; they are usually repeats but may differ in a detail not shown here. Equal values may be shown once.

Test system: HEK293 WT BDD-FVIII-Gluc
Assay: secreted FVIII-Gluc luciferase Z-score vs DMSO control; higher = more FVIII-Gluc secretion
Conditions: 5 µM
Experimental: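 Natural plant-compound library (480 compounds, ST catalogue IDs) screened on HEK293 cells stably expressing WT BDD-FVIII-Gaussia luciferase fusion at 5 µM. Secreted Gluc activity in the medium is given as a Z-score relative to DMSO controls.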

Row | SMILES | secreted FVIII-Gluc luciferase Z-score
1 | CC(C)=CCC/C(C)=C\COc1c2ccoc2cc2oc(=O)ccc12 | -0.466
2 | Nc1nc2c(c(=O)[nH]1)N=C(CNc1ccc(C(=O)NC(CCC(=O)O)C(=O)O)cc1)CN2 (stereo not given) | 0.62
3 | COc1cc2oc(-c3ccccc3)cc(=O)c2cc1OC | 0.82
4 | C=C1CC/C=C(\C)CC[C@@H]2[C@@H]1CC2(C)C | 0.299
5 | CC(C)C1=CC2=CCC3C(C)(C(=O)O)CCC[C@]3(C)C2CC1 (stereo not given in full) | 0.107
6 | CC(C=CC1=C(C)CCCC1(C)C)=CC=CC(C)=CCO | 0.89
7 | Oc1cc2c(cc1O)[C@H]1c3ccc(O)c(O)c3OC[C@@]1(O)C2 | 0.368
8 | COc1ccc2c(c1OC)C(=O)O[C@@H]2[C@H]1c2c(cc3c(c2OC)OCO3)CCN1C | -0.0362
9 | O=C(O)C1[C@H]2C[C@H]3c4[nH]c5ccccc5c4CCN3C[C@@H]2CC[C@@H]1O (stereo not given in full) | 0.257
10 | COc1ccc(-c2oc3cc(OC)c(OC(C)=O)c(OC)c3c(=O)c2OC)cc1OC(C)=O | -0.47
11 | O=c1c(-c2ccc(O[C@@H]3O[C@H](CO)[C@@H](O)[C@H](O)[C@H]3O)cc2)coc2cc(O)cc(O)c12 | 0.683
12 | C1CCN2C[C@H]3C[C@H](CN4CCCC[C@@H]34)[C@H]2C1 | 1.26
13 | O=C(O)C1=C[C@@H](O)[C@@H](O)[C@H](O)C1 | 0.3
14 | O=C(CCc1ccc(O)cc1)c1c(O)cc(O)cc1O[C@@H]1O[C@H](CO)[C@@H](O)[C@H](O)[C@H]1O | 0.224 and 0.244
15 | CC(C)CC(NC(=O)C(NC(=O)NC(Cc1ccccc1)C(=O)O)C1CCN=C(N)N1)C(=O)NC(C=O)Cc1ccccc1 (stereo not given) | 0.979
16 | CC1=CC(=O)CC(C)(C)C1(O)/C=C/C(C)=C\C(=O)O (stereo not given) | 0.388
17 | CC1CCC2[C@](C)(CO)C(O)CC[C@]2(C)C12CCC(CO)(CCO)O2 (stereo not given in full) | 0.9
18 | O=c1cc(-c2ccccc2O)oc2c(O)c(O)ccc12 | 0.356
19 | O=c1[nH]cnc2c1ncn2C1OC(CO)C(O)C1O (stereo not given) | -0.0892
20 | CC(=O)C1=C(O)C=C2Oc3c(C(C)=O)c(O)c(C)c(O)c3[C@]2(C)C1=O | 1.04

Row | SMILES | secreted FVIII-Gluc luciferase Z-score
21 | CC(C)(CO)[C@@H](O)C(=O)NCCCO | 1.71
22 | O=c1cnn(C2OC(CO)C(O)C2O)c(=O)[nH]1 (stereo not given) | -2.33
23 | O=C(/C=C/c1ccc(O)cc1)c1c(O)cc(O)cc1O | 0.157
24 | COc1ccc2cc1Oc1ccc(cc1)C[C@H]1c3cc(c(OC)cc3CCN1C)Oc1c(OC)c(OC)cc3c1[C@H](C2)N(C)CC3 | 0.132
25 | O=c1c2ccccc2oc2cc(O)c(C3COCC(CO)C(O)C(O)C3O)c(O)c12 (stereo not given) | 0.341
26 | O=c1cc(-c2ccccc2)oc2cc(O[C@@H]3O[C@H](CO)[C@@H](O)[C@H](O)[C@H]3O)c(O)c(O)c12 | -0.188
27 | COc1cc(-c2cc(=O)c3ccccc3o2)ccc1O | 1.57
28 | C=C1CCC2OC2(C)CCC2C1CC2(C)C (stereo not given) | 0.146
29 | COC(=O)C1C2CC3c4[nH]c5cc(OC)ccc5c4CCN3CC2CC(OC(=O)c2cc(OC)c(OC)c(OC)c2)C1OC (stereo not given) | -0.436
30 | C=C1CCC2C(C)(CC[C@@H](O)C2(C)C)C1COc1ccc2ccc(=O)oc2c1 (stereo not given in full) | 0.344
31 | N[C@@H](CSCC(=O)O)C(=O)O | 0.103
32 | CC(C)CCCC(C)C1CCC2C3CC=C4CC(O)CCC4(C)C3CCC12C (stereo not given) | 0.231
33 | COc1cccc(-c2cc(=O)c3cc(O)ccc3o2)c1 | 0.695
34 | C[C@H]1[C@H](C)CC[C@]2(C(=O)O)CC[C@]3(C)C(=CCC4[C@@]5(C)C[C@@H](O)[C@H](O)[C@@](C)(CO)[C@@H]5CC[C@]43C)[C@H]12 (stereo not given in full) | -0.822
35 | CC1(C)CCC[C@@]2(C)C1CCC1(C)OC(=O)CC12 (stereo not given in full) | 0.281
36 | CCOC(=O)CCC(=O)OC1C(OC2C(C)C(OC3CC(C)(OC)C(O)C(C)O3)C(C)C(=O)OC(CC)C(C)(O)C(O)C(C)C(=O)C(C)CC2(C)O)OC(C)CC1N(C)C (stereo not given) | 0.0842
37 | C[C@H](O)[C@H](O)[C@@H](O)c1cnc2nc(N)[nH]c(=O)c2n1 | 0.588
38 | O=C(O)C1(O)CC(O)C(O)C(O)C1 (stereo not given) | 0.456
39 | COc1ccc2c(OC)c3ccoc3nc2c1OC | 0.816
40 | C/C(=C\CNc1ncnc2c1ncn2C1OC(CO)C(O)C1O)CO (stereo not given) | -0.332
